Out of some 5,500 compounds screened, about 2,000 (36%) were called active. About 18% were inconclusive and are not listed. The list shows a part of the results. Unmarked numbers belong to inactive results. Cut-off read from the data, not from the text of the source: active = normalized growth mostly below about 0.91 (no sharp cut-off); inconclusive = no clear call, values can overlap the other calls; inactive = mostly above about 0.92.
Test: chemical genetic growth profiling, strain panel (AID 1159580);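 note: tested at 20 µM; growth read once vehicle control cultures reached saturation at 30 °C; 1 = growth at the plate median or of vehicle wells; lower values mean less growth of the strain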
Settings: growth OD

CC1(C)C=Cc2cc3ccc(=O)oc3cc2O1
normalized growth (S. cerevisiae deletion strains, locus YJR066W, strain TOR1, hits give low values): 0.793 (active)
normalized growth (S. cerevisiae deletion strains, locus YJR075W, strain HOC1, hits give low values): 0.941
normalized growth (S. cerevisiae deletion strains, locus YKL009W, strain mrt4, hits give low values): 0.921
normalized growth (S. cerevisiae deletion strains, locus YKL068W, hits give low values): 0.966
normalized growth (S. cerevisiae deletion strains, locus YKL085W, strain MDH1 (second series), hits give low values): 0.973
normalized growth (S. cerevisiae deletion strains, locus YKL085W, strain MDH1, hits give low values): 0.973
normalized growth (S. cerevisiae deletion strains, locus YKL160W, strain elf1, hits give low values): 0.909
normalized growth (S. cerevisiae deletion strains, locus YKR001C, strain vps1, hits give low values): 0.907
normalized growth (S. cerevisiae deletion strains, locus YKR026C, strain gcn3, hits give low values): 0.942
normalized growth (S. cerevisiae deletion strains, locus YKR091W, strain srl3, hits give low values): 0.924 (active)
normalized growth (S. cerevisiae deletion strains, locus YLL001W, strain dnm1, hits give low values): 0.876 (active)
normalized growth (S. cerevisiae deletion strains, locus YLL026W, hits give low values): 0.934
normalized growth (S. cerevisiae deletion strains, locus YLL041C, strain sdh2, hits give low values): 0.937
normalized growth (S. cerevisiae deletion strains, locus YLR027C, strain aat2, hits give low values): 0.942
normalized growth (S. cerevisiae deletion strains, locus YLR039C, strain RIC1, hits give low values): 0.91
normalized growth (S. cerevisiae deletion strains, locus YLR058C, strain SHM2, hits give low values): 0.965
normalized growth (S. cerevisiae deletion strains, locus YLR102C, strain apc9, hits give low values): 0.969
normalized growth (S. cerevisiae deletion strains, locus YLR113W, strain HOG1, hits give low values): 0.729 (active)
normalized growth (S. cerevisiae deletion strains, locus YLR221C, strain rsa3, hits give low values): 0.93
normalized growth (S. cerevisiae deletion strains, locus YLR258W, strain gsy2, hits give low values): 0.895 (active)
normalized growth (S. cerevisiae deletion strains, locus YLR262C, strain YPT6 (second series), hits give low values): 0.815 (active)
normalized growth (S. cerevisiae deletion strains, locus YLR268W, strain sec22, hits give low values): 0.985
normalized growth (S. cerevisiae deletion strains, locus YLR320W, strain mms22, hits give low values): 0.891
normalized growth (S. cerevisiae deletion strains, locus YLR330W, strain CHS5, hits give low values): 0.984
normalized growth (S. cerevisiae deletion strains, locus YLR342W, strain FKS1 (second series), hits give low values): 0.87
normalized growth (S. cerevisiae deletion strains, locus YLR342W, strain FKS1, hits give low values): 0.909 (active)
normalized growth (S. cerevisiae deletion strains, locus YLR357W, strain rsc2, hits give low values): 0.979
normalized growth (S. cerevisiae deletion strains, locus YLR370C, strain arc18, hits give low values): 0.873 (active)
normalized growth (S. cerevisiae deletion strains, locus YLR371W, strain rom2, hits give low values): 0.906 (active)
normalized growth (S. cerevisiae deletion strains, locus YLR384C, strain iki3, hits give low values): 0.948
normalized growth (S. cerevisiae deletion strains, locus YLR418C, strain cdc73, hits give low values): 0.851
normalized growth (S. cerevisiae deletion strains, locus YML016C, strain PPZ1, hits give low values): 0.986
normalized growth (S. cerevisiae deletion strains, locus YML032C, strain rad52, hits give low values): 0.923
normalized growth (S. cerevisiae deletion strains, locus YML120C, strain ndi1, hits give low values): 0.85 (active)
normalized growth (S. cerevisiae deletion strains, locus YML124C, strain tub3, hits give low values): 0.96
normalized growth (S. cerevisiae deletion strains, locus YMR058W, strain fet3, hits give low values): 0.925
normalized growth (S. cerevisiae deletion strains, locus YMR078C, strain ctf18, hits give low values): 0.95
normalized growth (S. cerevisiae deletion strains, locus YMR125W, strain sto1, hits give low values): 0.999
normalized growth (S. cerevisiae deletion strains, locus YMR129W, hits give low values): 0.923 (active)
normalized growth (S. cerevisiae deletion strains, locus YMR205C, strain PFK2, hits give low values): 0.923
normalized growth (S. cerevisiae deletion strains, locus YMR223W, strain ubp8, hits give low values): 0.908
normalized growth (S. cerevisiae deletion strains, locus YMR231W, strain pep5, hits give low values): 0.976
normalized growth (S. cerevisiae deletion strains, locus YMR263W, strain SAP30, hits give low values): 0.977
normalized growth (S. cerevisiae deletion strains, locus YMR307W, strain GAS1, hits give low values): 1.06
normalized growth (S. cerevisiae deletion strains, locus YNL067W, strain RPL9B, hits give low values): 0.957
normalized growth (S. cerevisiae deletion strains, locus YNL071W, strain lat1, hits give low values): 0.863 (active)
normalized growth (S. cerevisiae deletion strains, locus YNL128W, strain TEP1, hits give low values): 1
normalized growth (S. cerevisiae deletion strains, locus YNL183C, strain NPR1, hits give low values): 0.843
normalized growth (S. cerevisiae deletion strains, locus YNL209W, strain ssb2, hits give low values): 0.923 (active)
normalized growth (S. cerevisiae deletion strains, locus YNL233W, strain BNI4, hits give low values): 0.941
normalized growth (S. cerevisiae deletion strains, locus YNL248C, strain rpa49, hits give low values): 0.916
normalized growth (S. cerevisiae deletion strains, locus YNL250W, strain rad50, hits give low values): 0.965
normalized growth (S. cerevisiae deletion strains, locus YNL271C, strain bni1, hits give low values): 0.958
normalized growth (S. cerevisiae deletion strains, locus YNL298W, strain CLA4, hits give low values): 0.97
normalized growth (S. cerevisiae deletion strains, locus YNL307C, strain MCK1, hits give low values): 0.943
normalized growth (S. cerevisiae deletion strains, locus YNL322C, strain KRE1 (second series), hits give low values): 0.917
normalized growth (S. cerevisiae deletion strains, locus YNR049C, strain mso1, hits give low values): 0.925
normalized growth (S. cerevisiae deletion strains, locus YNR052C, strain pop2, hits give low values): 0.971
normalized growth (S. cerevisiae deletion strains, locus YOL006C, strain TOP1, hits give low values): 0.75
normalized growth (S. cerevisiae deletion strains, locus YOL012C, strain htz1): 0.855
normalized growth (S. cerevisiae deletion strains, locus YOL147C, strain pex11, hits give low values): 0.964
normalized growth (S. cerevisiae deletion strains, locus YOR001W, strain rrp6, hits give low values): 0.895
normalized growth (S. cerevisiae deletion strains, locus YOR061W, strain CKA2, hits give low values): 1
normalized growth (S. cerevisiae deletion strains, locus YOR069W, strain VPS5, hits give low values): 0.99
normalized growth (S. cerevisiae deletion strains, locus YOR070C, strain gyp1, hits give low values): 0.981
normalized growth (S. cerevisiae deletion strains, locus YOR080W, strain dia2, hits give low values): 0.964
normalized growth (S. cerevisiae deletion strains, locus YOR083W, strain WHI5, hits give low values): 0.844 (active)
normalized growth (S. cerevisiae deletion strains, locus YOR106W, strain vam3, hits give low values): 0.821 (active)
normalized growth (S. cerevisiae deletion strains, locus YOR136W, strain idh2, hits give low values): 0.968
normalized growth (S. cerevisiae deletion strains, locus YOR144C, strain elg1, hits give low values): 0.972
normalized growth (S. cerevisiae deletion strains, locus YOR184W, strain ser1, hits give low values): 0.892
normalized growth (S. cerevisiae deletion strains, locus YOR231W, strain MKK1, hits give low values): 0.857 (active)
normalized growth (S. cerevisiae deletion strains, locus YOR265W, strain rbl2, hits give low values): 0.935
normalized growth (S. cerevisiae deletion strains, locus YOR270C, strain vph1, hits give low values): 0.731 (active)
normalized growth (S. cerevisiae deletion strains, locus YOR290C, strain snf2, hits give low values): 0.783 (active)
normalized growth (S. cerevisiae deletion strains, locus YOR316C, strain cot1, hits give low values): 0.978
normalized growth (S. cerevisiae deletion strains, locus YPL051W, strain arl3, hits give low values): 0.906 (active)
normalized growth (S. cerevisiae deletion strains, locus YPL055C, strain LGE1, hits give low values): 0.951
normalized growth (S. cerevisiae deletion strains, locus YPL078C, strain atp4, hits give low values): 0.82 (active)
normalized growth (S. cerevisiae deletion strains, locus YPL106C, strain sse1, hits give low values): 0.843 (active)
normalized growth (S. cerevisiae deletion strains, locus YPL240C, strain hsp82, hits give low values): 0.936
normalized growth (S. cerevisiae deletion strains, locus YPL256C, strain CLN2, hits give low values): 0.776 (active)
normalized growth (S. cerevisiae deletion strains, locus YPR119W, strain clb2, hits give low values): 0.953
normalized growth (S. cerevisiae deletion strains, locus YPR141C, strain kar3, hits give low values): 0.957
normalized growth (S. cerevisiae deletion strains, locus YPR163C, strain tif3, hits give low values): 0.983
normalized growth (S. cerevisiae deletion strains, locus YPR167C, strain met16, hits give low values): 0.948
normalized growth (S. cerevisiae deletion strains, strain wtn01, hits give low values): 0.927
normalized growth (S. cerevisiae strains, strain wild type, hits give low values): 0.974

From PubChem BioAssay AID1159580 (chemical genetic matrix, 2015)
